S2 tox: cell viability loss in ATXN counter-screen | S2 cells (HEK-293 line with an ATXN2-luciferase reporter) viability, CellTiter-Fluor protease fluorescence, 24 h | Potency, µM (top dose mostly 56.7 µM), usual class: cytotoxic | 400,000 tested, 0.49% active; note: nearly all actives have a fitted effect of over 40% in size
HT1080-NT tox: kills 2HG-producing HT-1080-NT fibrosarcoma cells; HT-1080-NT fibrosarcoma viability, CellTiter-Glo ATP luminescence, 48 h; Potency, µM (doses to about 46.1 µM), without a hit: top-dose activity, negative = less viability, most hits filed as cytotoxic; 360,000 tested, 1.6% active;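 note: NT is the 2HG producing partner of a matched IDH1 knockdown line; 0% = DMSO-treated cells and -100% = media-only wells without cells; nearly all actives have a fitted effect of over 55% in size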
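Viability by CellTiter-Glo luminescence after 48 h compound exposure at 37C of HT-1080-NT cells (750/well, RPMI, 5% FBS). % activity scaled between DMSO wells and medium-only wells, then curve-fitted and categorized by curve class.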
HepG2 tox-1: HepG2 cytotoxicity, counter-screen for TGF-b inhibitors; Potency, µM (titrated, usually from 46.1 µM), inactives show at the highest dose activity change, negative = cytotoxicity, actives largely listed as cytotoxic; 410,000 tested, 0.76% active; HepG2 CAGA-GFP viability, ATP luminescence, 18 h
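HepG2 CAGA-GFP cells (1000/well, DMEM with 1% FBS) received compound, then TGF-beta at 500 pg/mL final, and were incubated 18 hours at 37 degrees C. Viability was read by CellTiter-Glo luminescence. Media-only wells were set as complete cell-killing and DMSO as no toxicity.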
HT1080 IDH1KD tx: kills HT-1080 cells with IDH1 knockdown | HT-1080 IDH1 knockdown viability, ATP luminescence, 48 h | Potency, µM (highest dose often 46.1 µM), without a hit: at the top dose activity, negative = toxicity, most hits filed as cytotoxic | 360,000 tested, 2% active | AID 686971;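 note: 0% = DMSO wells and -100% = cell-free medium wells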
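Cytotoxicity counter-line: IDH1KD HT-1080, 48 h, CellTiter-Glo. Curves classed by r2, magnitude and activity.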
ATXN2 expr inh: ATXN2 expression inhibition | HEK-293 ATXN2-luciferase reporter, luminescence, 24 h | Potency, µM (highest dose often 57 µM), for the others: at the top dose activity change, negative = inhibition, actives largely listed as inhibitors | 360,000 tested, 0.72% active; note: % is set by controls: 0 for no effect and ±100 for the full control effect; nearly all actives have a fitted effect of over 55% in size
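ATXN2-luciferase reporter cells (luciferase flanked by upstream and downstream ATXN2 gene portions) were treated 24 h at 37 °C with compounds at up to 57 uM. SteadyGlo luminescence gave expression; GF-AFC fluorescence gave viability.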
TGFb inhibitor: inhibitors of TGF-b signaling; HepG2 CAGA-GFP TGF-b/SMAD3 reporter, GFP fluorescence, 18 h; TGF-beta stimulated, 500 pg/mL final; 410,000 tested, 1.2% active; Potency, µM (highest dose often 46.1 µM), for inactives: at the highest dose activity, negative = inhibition, hits mostly inhibitors; note: % is set by controls: 0 for no effect and ±100 for the full control effect; nearly all actives have a fitted effect of over 65% in size
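HEPG2 CAGA-GFP, 1000 cells/well; 2 h settle, 37 C; cpd via pin tool; TGF-b 500 pg/mL final; 18 h, 37 C; GFP imaging ex488/em500-530; %Activity normalised to -TGF-b and +DMSO controls; CRC fit, curve class.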
TGFb CAGA inh: TGF-b pathway inhibition, cherry-pick retest. HepG2 CAGA-GFP TGF-b reporter, GFP fluorescence, 18 h; cells stimulated with TGF-beta, 500 pg/mL. shares compounds with TGFb inhibitor. 1,600 tested, 63% active. AID 720534. Potency, µM (top dose mostly 46.1 µM), inactives show at the highest dose activity, negative = inhibition, most hits filed as inhibitors; note: % is set by controls: 0 for no effect and ±100 for the full control effect; nearly all actives have a fitted effect of over 65% in size
HepG2 tox-2: HepG2 cytotoxicity, TGF-b inhibitor counterscreen | 1,600 tested, 27% active | Potency, µM (series often up to 46.1 µM), for inactives: at the top dose activity, negative = cytotoxicity, hits mostly inhibitors | AID 720535 | shares compounds with TGFb inhibitor | HepG2 CAGA-GFP viability, ATP luminescence, 18 h; cells stimulated with TGF-beta, 500 pg/mL; note: % is set by controls: 0 for no effect and ±100 for the full control effect; nearly all actives have a fitted effect of over 70% in size
TGFb CCL64 inh: orthogonal confirmation of TGF-b inhibitors in CCL64 cells; shares compounds with TGFb inhibitor; CCL64 CAGA-GFP reporter, TGF-b stimulated, GFP fluorescence, 18 h; Potency, µM (titrated, usually from 46.1 µM), for inactives: at the top dose activity, negative = inhibition, actives largely listed as inhibitors; 1,600 tested, 41% active; AID 720536; note: nearly all actives have a fitted effect of over 65% in size
COP TGFb inh: TGF-b inhibition validated with COP promoter. 1,600 tested, 3% active. AID 720537. Potency, µM (doses to about 46.1 µM), without a hit: at the top dose activity, negative = inhibition, hits mostly inhibitors. shares compounds with TGFb inhibitor. HepG2 COP-GFP TGF-b reporter, GFP fluorescence, 18 h; cells stimulated by added recombinant TGF-beta; note: nearly all actives have a fitted effect of over 70% in size
An asterisk follows results filed as active; i = inactive; ? = inconclusive; / = not tested or not shown. A selection: hits, their analogues and other compounds. The true share with any hit is near 3.8%. Calls come from the whole dose curve; as a rule, active = well fitted curve in the direction sought with a large enough effect; inconclusive = small, poorly fitted or top-dose-only effect, or another doubt; inactive = no such curve, though single readings can be large; an effect the other way counts as inactive or inconclusive. Potency is the fitted concentration of half-maximal effect.

SMILES	S2 tox	HT1080-NT tox	HepG2 tox-1	HT1080 IDH1KD tx	ATXN2 expr inh	TGFb inhibitor	TGFb CAGA inh	HepG2 tox-2	TGFb CCL64 inh	COP TGFb inh
COc1ccc(NC(=O)N(C)C[C@H]2Oc3c(NC(=O)c4nc5ccccc5s4)cccc3C(=O)N([C@@H](C)CO)C[C@H]2C)cc1	/	-14.9%	-5.9%	-2.5%	?	11.2µM*	?	-22.4%	18.4µM*	38.0%
O=C(Nc1cccc(-c2csc(Nc3cccc(C(F)(F)F)c3)n2)c1)c1cc([N+](=O)[O-])cc(C(F)(F)F)c1	i	-2.0%	-0.2%	-5.5%	6.0%	-9.4%	/	/	/	/
CS(=O)(=O)c1ccc(-c2cn3ccccc3n2)cc1	i	/	/	/	22.6%	/	/	/	/	/
CC[C@H](C)[C@@H]1OC(=O)[C@@H](C)[C@@H](CC)NC(=O)[C@H](C)N(C)C(=O)C(C)(C)C(=O)C(C)NC(=O)[C@H](Cc2ccccc2)N(C)C(=O)[C@H](C(C)C)N(C)C(=O)CNC(=O)[C@H](CC(C)C)N(C)C(=O)CNC1=O (stereo not given in full)	?	1.3µM*	5.5%	0.92µM*	-37.2%	3.55µM*	7.31µM*	?	5.8µM*	41.7%
COc1cc2c(c(Br)c1N)-c1cc(Br)c(N)cc1C2=O	i	?	-46.0%	?	/	?	0.581µM*	0.581µM*	-3.6%	68.4%
O=C(Nc1ccccc1Cl)c1ccc(F)c(S(=O)(=O)NCc2ccc(Cl)c(Cl)c2)c1	/	/	-35.4%	/	/	?	/	/	/	/
Cc1c(CCOC(=O)C23CC4CC(CC(C4)C2)C3)sc[n+]1Cc1ccccc1	i	6.0%	28.1%	3.0%	-17.1%	9.9%	/	/	/	/
Oc1c(C(Nc2cccc(C(F)(F)F)c2)c2ccncc2)ccc2cccnc12 (stereo not given)	/	-29.1%	-47.5%	?	?	-18.2%	/	/	/	/
O[C@H]1CN(CC2CCCCC2)[C@@H](c2ccc(Cl)cc2)C[C@@H]1n1cc(C2CC2)nn1	/	?	11.2µM*	?	?	10µM*	23.1µM*	16.4µM*	23.1µM*	50.0%
CCCCn1nnnc1C(c1cccc2ccccc12)N1CCN(C/C=C/c2ccccc2)CC1 (stereo not given)	?	?	-6.0%	?	?	11.2µM*	?	?	?	55.8%
COc1cc(C2C3=C(COC3=O)OC(C)(C)Oc3cc4c(cc32)OCO4)cc(OC)c1OC (stereo not given)	?	?	-2.2%	?	-0.9%	2.82µM*	?	-0.1%	?	-1.6%
O=C(Nc1cc(Sc2ccccn2)cc([N+](=O)[O-])c1)c1ccc(Cl)cc1	i	?	-24.2%	?	-0.7%	14.1µM*	11.6µM*	-18.9%	10.3µM*	10.9%
CC(NC(=O)C1CCOCC1)c1nnc2n1CCN(Cc1cc3c(cc1Cl)OCO3)CC2 (stereo not given)	i	/	/	/	/	/	/	/	/	/
Oc1c(Br)cc(Br)cc1/C=N/c1nc2c(s1)CCCC2	i	?	2.4%	?	?	-9.5%	/	/	/	/
CC(=O)c1cccc(NC(=O)COC(=O)c2ccccc2OCc2cccc(Br)c2)c1	/	-4.9%	/	2.4%	/	/	/	/	/	/
C/C(=N\NC(=O)C1COc2ccccc2O1)c1ccccn1 (stereo not given)	?	?	-17.1%	?	3.55µM*	?	20.6µM*	-27.2%	?	5.4%
Cn1c(/C=C/c2ccc([N+](=O)[O-])o2)nc2ccccc2c1=O	6.31µM*	?	-41.2%	?	7.94µM*	2.24µM*	?	6.51µM*	5.17µM*	?
Cc1cccc(CCNC(=O)c2nc(-c3ccc(Cl)cc3)n3c2CCCCC3)c1	?	/	2.4%	/	-38.7%	?	/	/	/	/
CCC(=O)C1=C(c2cccc(OC)c2)N(C(=O)CC)n2c(nnc2C2CCCCC2)S1	/	/	-6.6%	/	/	-22.8%	/	/	/	/
COc1cc(Cl)c(C)cc1Nc1nc2ccccc2c2nnc(C)n12	/	/	2.3%	/	/	4.7%	/	/	/	/
O=c1[nH]c(C2CCN(S(=O)(=O)c3ccc(F)cc3)CC2)nc2c1nnn2Cc1ccc2c(c1)OCCO2	i	?	-28.5%	0.0%	/	15.8µM*	14.6µM*	-22.6%	?	4.5%
Fc1ccc2cnc(-c3ccccc3)c(-c3ccc(C(F)(F)F)cc3)c2c1	i	-11.6%	-33.5%	-26.0%	41.3%	-2.2%	/	/	/	/
O=C(CNC(=O)C1CCCCC1)OCC(=O)c1ccc([N+](=O)[O-])cc1	/	/	-0.3%	/	/	1.7%	/	/	/	/
FC(F)(F)c1nc2ccccc2n2c(-c3ccc(Cl)cc3)nnc12	i	5.8µM*	-31.6%	4.61µM*	-24.0%	4.47µM*	5.17µM*	?	11.7%	66.5%
COC(=O)[C@@H]1[C@@H]2C[C@H]3c4[nH]c5ccccc5c4CCN3C[C@@H]2CC[C@@H]1O	i	/	/	/	/	/	/	/	/	/
O=C(Oc1c(Cl)cc(Cl)c2cccnc12)c1ccco1	?	?	-2.4%	?	?	6.31µM*	18.4µM*	?	?	23.8%
COc1ccccc1C1NC(c2ccc3c(c2)OCO3)=CC(c2ccccc2O)N1 (stereo not given)	/	/	-29.2%	/	/	?	/	/	/	/
COc1ccc(Nc2ncnc3scc(-c4ccc(OC)cc4)c23)cc1	i	?	-26.7%	?	-26.5%	?	/	/	/	/

Bioassay records as filed in PubChem BioAssay.
